Data as given in PubChem BioAssay (NCATS).
Records with an inconclusive call do not appear. Where a call stands in place of a potency, no number is given. The source made the active and inactive calls. The call rests on the fitted dose curve; in most records, active means well fitted cell-killing curve with a large enough effect; inconclusive means small, poorly fitted or top-dose-only effect, or effect the other way; inactive means flat fitted curve, though single readings scatter.

Each molecule was assayed on CAOV3 (assay: Primary qHTS to identify gynecologic anti-cancer compounds using libraries of approved drugs and bioactive compounds (AID 1345084; further: nearly all actives have a fitted effect of over 55% in size)). Settings: Gynecologic cancer cell panel viability, ATPlite luminescence, 48 h; series mostly up to 57.5 µM.
Excerpt: National Center for Advancing Translational Sciences [NCATS] Assay Overview: Chemotherapeutic drug responses vary from cancer to cancer and from patient to patient. These variations could be caused by a number of factors including patient genomic background, tumor mutations, tumor heterogeneity, and aspects of drug treatment. Chemotherapeutic drug resistance is also a common issue and can lead to ineffective treatment and patient death. Here we have profiled the cell killing effects of thousands of compounds to characterize the responses in three gynecological cancers, identify cancer-selective compounds, and understand the diversity of responses to these compounds from pan-cancer suppressors to single cell line selective compounds. In this assay, we screened a 7,914 compound drug library that included approved drug and bioactive compounds in six ovarian, three cervical, and […] placental cancer cell lines using the ATPlite assay for cell viability. […] The cervical cancer cell lines included HeLa, Ca Ski, and C-33 A. The placental cancer cell lines included JEG-3. HEK 293T cells were used as the control cell line to determine the selectivity index. ATPlite is a luminescence based assay reliant on the conversion of a luciferase substrate to light in the presence of ATP. As a cytotoxic compound will suppress growth and decrease the number of cells, the concentration of ATP will decrease, and less light signal will be detected in the well.
Assay Protocol Summary: 1,000 cells in 4 uL of media were dispensed into white, solid bottom 1536-well plates using a Multidrop Combi (Thermo Scientific). The Assay plates were incubated for 16 hours at 37 C with 5% CO2 in assay plates, followed by the addition of 23 nL of DMSO or drug dissolved in DMSO. Each compound was assayed in five concentrations (0.092, 0.46, 2.3, 11.5, and 57.5 uM), using the automated Wako 1536 Pin Tool workstation and incubated at 37 C with 5% CO2 48 hours. 4 uL of ATPlite, the ATP monitoring reagent, was then added to the each well of the assay plates using the Multidrop Combi reagent dispenser followed by incubation for 15 minutes at room temperature. The resulting luminescence was measured using the ViewLux plate reader.
Potency means the concentration at half of the fitted maximal effect.

Question: `Cc1ccc(-c2cc(C(F)(F)F)nn2-c2ccc(S(N)(=O)=O)cc2)cc1` was tested. Which Potency did it give?
Answer: inactive

Question: With `COc1ccccc1OCC(O)CN1CCN(CC(=O)Nc2c(C)cccc2C)CC1` (stereo not given) as the molecule, how does the Potency read?
Answer: inactive

Question: For `CCOC(=O)Nc1ccc(NCc2ccc(F)cc2)nc1N`, which Potency is on record?
Answer: inactive

Question: `COc1ccc(CCN(C)CCCC(C#N)(c2ccc(OC)c(OC)c2)C(C)C)cc1OC` (stereo not given) was tested. Which Potency did it give?
Answer: inactive

Question: Which Potency does the source give for `CC(C)NCC(O)COc1ccc(CCOCC2CC2)cc1` (stereo not given) here?
Answer: inactive

Question: Which Potency does the source give for `Cn1cnc2c1c(=O)[nH]c(=O)n2C` here?
Answer: inactive

Question: For `N[C@@H](Cc1c[nH]c2ccc(O)cc12)C(=O)O`, which Potency is on record?
Answer: inactive

Question: With `CC#C[C@]1(O)CC[C@H]2[C@@H]3CCC4=CC(=O)CCC4=C3[C@@H](c3ccc(N(C)C)cc3)C[C@@]21C` as the molecule, how does the Potency read?
Answer: inactive

Question: For `NC(=O)OCC(COC(N)=O)c1ccccc1`, which Potency is on record?
Answer: inactive

Question: With `O=C(C1CCCCC1)N1CC(=O)N2CCc3ccccc3C2C1` (stereo not given) as the molecule, how does the Potency read?
Answer: inactive

Question: How did the Potency turn out when `CC(C)(C)C(=O)Oc1ccc(S(=O)(=O)Nc2ccccc2C(=O)NCC(=O)O)cc1` was run?
Answer: inactive

Question: With `Nc1nc2c(ncn2COC(CO)CO)c(=O)[nH]1` as the molecule, how does the Potency read?
Answer: inactive

Question: How did the Potency turn out when `CC(C)C(=O)Nc1ccc([N+](=O)[O-])c(C(F)(F)F)c1` was run?
Answer: inactive

Question: With `O=C1c2c(O)ccc(O)c2C(=O)c2c(NCCNCCO)ccc(NCCNCCO)c21` as the molecule, how does the Potency read?
Answer: 3.16 µM (active)

Question: For `CC[C@@]1(O)C(=O)OCc2c1cc1n(c2=O)Cc2cc3c(CN(C)C)c(O)ccc3nc2-1`, which Potency is on record?
Answer: 3.16 µM (active)

Question: How did the Potency turn out when `CC(C(=O)O)c1cccc(C(=O)c2ccccc2)c1` (stereo not given) was run?
Answer: inactive

Question: How did the Potency turn out when `CCC1(C)CC(=O)NC1=O` (stereo not given) was run?
Answer: inactive

Question: For `Cc1ccc(C(=O)Nc2ccc(S(=O)(=O)O)c3cc(S(=O)(=O)O)cc(S(=O)(=O)O)c23)cc1NC(=O)c1cccc(NC(=O)Nc2cccc(C(=O)Nc3cc(C(=O)Nc4ccc(S(=O)(=O)O)c5cc(S(=O)(=O)O)cc(S(=O)(=O)O)c45)ccc3C)c2)c1`, which Potency is on record?
Answer: inactive

Question: `Clc1ccc(C(c2ccccc2Cl)C(Cl)Cl)cc1` (stereo not given) was tested. Which Potency did it give?
Answer: inactive

Question: With `COc1nc(C)nc(Cl)c1NC1=NCCN1` as the molecule, how does the Potency read?
Answer: inactive

Question: `CC(C)NCC(O)c1ccc(O)c(O)c1` (stereo not given) was tested. Which Potency did it give?
Answer: inactive

Question: `CN(CCOc1ccc(NS(C)(=O)=O)cc1)CCc1ccc(NS(C)(=O)=O)cc1` was tested. Which Potency did it give?
Answer: inactive

Question: For `CS(=O)(=O)Nc1ccc([N+](=O)[O-])cc1Oc1ccccc1`, which Potency is on record?
Answer: inactive

Question: With `COC(=O)Nc1nc2ccc(C(=O)c3cccs3)cc2[nH]1` as the molecule, how does the Potency read?
Answer: inactive

Question: How did the Potency turn out when `OCCN1CCN(CCCN2c3ccccc3Sc3ccc(C(F)(F)F)cc32)CC1` was run?
Answer: inactive

Question: Which Potency does the source give for `COc1cc2nc(N3CCN(C(=O)C4COc5ccccc5O4)CC3)nc(N)c2cc1OC` (stereo not given) here?
Answer: inactive

Question: For `Cc1cnc(C(=O)NCCc2ccc(S(=O)(=O)NC(=O)NC3CCCCC3)cc2)cn1`, which Potency is on record?
Answer: inactive

Question: For `CCCCc1oc2ccccc2c1C(=O)c1cc(I)c(OCCN(CC)CC)c(I)c1`, which Potency is on record?
Answer: inactive

Question: How did the Potency turn out when `O=C(c1ccc(F)cc1)C1CCN(CCn2c(=O)[nH]c3ccccc3c2=O)CC1` was run?
Answer: inactive

Question: `CCC1(c2ccccc2)C(=O)NCNC1=O` was tested. Which Potency did it give?
Answer: inactive

Question: How did the Potency turn out when `COc1cc2nc(N(C)CCCNC(=O)C3CCCO3)nc(N)c2cc1OC` (stereo not given) was run?
Answer: inactive

Question: For `CCCNCC(O)COc1ccccc1C(=O)CCc1ccccc1` (stereo not given), which Potency is on record?
Answer: inactive

Question: For `Cn1c(=O)c2[nH]cnc2n(C)c1=O`, which Potency is on record?
Answer: inactive

Question: How did the Potency turn out when `CC(COc1ccccc1)N(CCCl)Cc1ccccc1` (stereo not given) was run?
Answer: inactive

Question: How did the Potency turn out when `CC1(CN2CCC(n3c(=O)[nH]c4ccccc43)CC2)OCc2ccccc2-n2cccc21` (stereo not given) was run?
Answer: inactive

Question: How did the Potency turn out when `CN1CCN(CCCN2c3ccccc3Sc3ccc(Cl)cc32)CC1` was run?
Answer: inactive

Question: How did the Potency turn out when `Clc1ccc2nsnc2c1NC1=NCCN1` was run?
Answer: inactive

Question: How did the Potency turn out when `CN(C)CCOC(c1ccccc1)c1ccccc1` was run?
Answer: inactive

Question: How did the Potency turn out when `Nc1ccn([C@H]2CC[C@@H](CO)O2)c(=O)n1` was run?
Answer: inactive

Question: How did the Potency turn out when `CN(Cc1cnc2nc(N)nc(N)c2n1)c1ccc(C(=O)N[C@@H](CCC(=O)O)C(=O)O)cc1` was run?
Answer: inactive
